# Compound activity (PubChem BioAssay)
# This is a sample that favours compounds with a hit; in the whole collection about 7.9% have one here.
# FMDV antiviral = antivirals against foot and mouth disease virus; AID 1159524; 410,000 tested, 1.2% active; Potency, µM (top dose mostly 57.9 µM), inactives show at the top dose activity change, negative = inhibition, usual class: inhibitors; FMDV antiviral cell-based qHTS; calls by dose curve; tested in HEK293T cells; further: read-out not given here; potency means the concentration at half of the fitted maximal effect; nearly all actives have a fitted effect of over 45% in size
# Marburg entry inh = blocks Marburg virus binding to or entry into cells. Marburg virus pseudotyped entry inhibition, cell reporter. Potency, µM (highest dose often 37.8 µM), for the others: at the highest dose activity change, negative = inhibition, most hits filed as inhibitors. 300,000 tested, 1.8% active. AID 540276; calls by dose curve; tested in HEK293 cells; further: potency means the concentration at half of the fitted maximal effect
# HCV inhibitor = blocks hepatitis C virus; Huh7.5.1 HCVcc-Cre infection, luciferase reporter, 44 h; Potency, µM (series often up to 41.8 µM), without a hit: at the highest dose activity change, negative = inhibition, usual class: inhibitors; 340,000 tested, 3.4% active; AID 651820; active means well fitted inhibition curve with a large enough effect; inconclusive means small, poorly fitted or top-dose-only effect, or another doubt; inactive means no such curve, though single readings can be large or run the other way; further: potency means the concentration at half of the fitted maximal effect
#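 Infectious HCV cell culture screen: compound-treated cells (1,000/well, pre-plated 4 h) are infected with HCVcc-Cre at roughly 0.5 moi and grown 44 h. Infection is quantified by luciferase signal after 15 min substrate incubation at room temperature.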
# LASV entry inh = blocks Lassa virus binding to or entry into cells | AID 540256 | Lassa virus pseudotype entry inhibition, cell reporter | Potency, µM (titrated, usually from 37.9 µM), inactives show at the top dose activity change, negative = inhibition, usual class: inhibitors | 300,000 tested, 1.2% active; calls by dose curve; tested in HEK293 cells; further: potency means the concentration at half of the fitted maximal effect; nearly all actives have a fitted effect of over 50% in size
# HCMV antiviral = inhibitors of human cytomegalovirus; HFF cells, HCMV-luciferase reporter, 72 h; stronger effect = lower value; 410,000 tested, 4.5% active; activity change, negative = inhibition, % at 57.5 µM; in the data active means activity change below about -60%; inconclusive means no clear call, values can overlap the other calls; inactive means above about -39%
#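 Luciferase read-out from HCMV-luciferase-infected HFFs (MOI 1 PFU/cell) 72 h post infection at 37C; compounds added after 16 h cell attachment; activity normalized between buffer-only basal and Salinomycin (10uM) inhibitor controls.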
# * = called active by the depositor; ? = inconclusive; / = no result shown; [ ] = remark or other dose. On the % scale 0 is the no-effect control and ±100 the full control effect.
SMILES,FMDV antiviral,Marburg entry inh,HCV inhibitor,LASV entry inh,HCMV antiviral
CN1CCN(CCCNC(=O)c2ccc(CSCc3cccc(Cl)c3)o2)CC1,7%,?,-28%,11µM*,-21
CCc1ccccc1NC(=O)C(=O)NCC(c1cccnc1)N1CCN(c2ccccc2F)CC1 (configuration not stated),40µM*,/,/,-24%[46.1 µM],-8
CC1CCN(CC(=O)Nc2ccccc2-c2ccccc2)CC1,-13%,-15%,35µM*,0%,-13
Cc1[nH]nc2ncc(C(=O)c3ccccc3O)cc12,-27%,4%,-10%,2%,-82*
COc1ccc(-c2n[nH]c(C(F)(F)F)c2-c2cc3ccccc3o2)c(O)c1,?,?,11µM*,?,-3
Cc1ccc(NC(=O)Cn2nc(C(F)(F)F)c3c2CCCC3)cc1,-3%,-14%[46.1 µM],/,5%[46.1 µM],5
COc1cc(N)c(Cl)cc1C(=O)OCC(=O)NCC1CCCO1 (configuration not stated),-21%,-9%,-7%,21%,-14
OC(CNC1CCCC1)COc1ccc(-c2ccccc2)cc1 (configuration not stated),-4%,?,?,1%,-8
COc1cccc(NC(=O)Nc2nc(SC)ns2)c1,-6%,?,-9%,15%[46.1 µM],?
Cc1ccccc1NC(=O)C1CCN(S(=O)(=O)c2ccc3c(c2)NC(=O)C(C)S3)CC1 (configuration not stated),14%,-5%[46.1 µM],-10%,-9%[46.1 µM],-32
COC(=O)C1=C(O)C(C(=O)OC)C(c2ccc(C)cc2)C(C#N)(C#N)C1c1ccc(C)cc1 (configuration not stated),-18%,?,?,?,-96*
CN[C@H]1C[C@H]2c3[nH]c4ccc(-c5ccc(OC)cc5)cc4c3CCN2C(=O)[C@H]1[C@H](C)O,?,/,/,/,-103*
CCOc1ccc(C(=O)Nc2ccc(S(=O)(=O)N3C[C@@H]4C[C@@H](C3)c3cccc(=O)n3C4)cc2)cc1,0%,-5%,1µM*,/,?
CC(=O)Nc1ccc(-c2nnc3n(Cc4ccc(C)cc4)c(=O)c4ccccc4n23)cc1,-13%,3%[46.1 µM],/,2%[46.1 µM],8
O=C(Nc1ccc(Cl)c(Cl)c1)OCc1cccnc1,-19%,-18%,22µM*,?,-12
C#CCOCCOCCOCCNc1nc(N2CCN(C(=O)[C@H](CCCCN)n3cc([C@@H](N)[C@H](C)CC)nn3)CC2)nc(N2CCN(C(=O)[C@H](CCC(=O)O)n3cc([C@@H](N)CCSC)nn3)CC2)n1,-2%,/,2%,/,-13
CC(C)CNC(=S)N1CCN(c2nc(-c3ccc(Cl)cc3)cs2)CC1,-29%,?,11µM*,17%[46.1 µM],?
FC(F)Sc1ccc(-n2cc(-c3ccc(Cl)cc3)[n+]3c2CCC3)cc1,-23%,-16%,8%,1%,-23
Cc1cc2nc(N=C(N)N)nc(C)c2cc1C,?,/,?,/,-99*
CCOC(=O)c1c(CN2CCOCC2)n(-c2ccccc2)c2cc(Br)c(OC)cc12,-27%,?,?,9.2µM*,18
NC(=O)c1ccccc1NC(=O)Cn1nc(Cc2cccnc2)c2ccccc2c1=O,-14%,?,/,-14%[46.1 µM],?
CC[n+]1c(-c2ccc(C)cc2)csc1Nc1c(C)n(C)n(-c2ccccc2)c1=O,32µM*,?,?,?,-88*
Cc1ccc2c(c1)N(C(=O)CSc1nncn1C)C(C)(C)c1ssc(=S)c1-2,0%,?,10µM*,?,7
COc1ccc(CCNC(=O)C(=O)NCC(c2cccs2)S(=O)(=O)c2ccc(C)cc2)cc1 (configuration not stated),20µM*,/,/,?,-16
CC(C)c1ccccc1NC(=O)COC(=O)C1(C)CC1(Cl)Cl (configuration not stated),-17%,?,5%,7%[46.1 µM],-31
SMILES,FMDV antiviral,Marburg entry inh,HCV inhibitor,LASV entry inh,HCMV antiviral
Cc1cc(NC(=O)C2CCN(S(=O)(=O)c3cccc4nsnc34)CC2)ccc1Br,-21%,-7%[46.1 µM],/,21%[46.1 µM],?
COc1cc(-c2cc(-c3ccccc3)nc(SCC(=O)Nc3nccs3)c2C#N)cc(OC)c1OC,-2%,-27%,-23%,-4%,16
Cc1ccc(C(=O)Nc2ccccc2C(=O)OCc2cc(=O)n3nc(C4CC4)sc3n2)cc1,-3%,/,/,4%[46.1 µM],22
CCCCc1ccc(N/C(N)=N/c2nc(C)cc(C)n2)cc1,25µM*,?,-84%,?,-97*
Cc1ccc(C(=O)N2CCN(c3nc4ccccc4n3C)CC2)cc1,?,/,-26%,/,-62*
FC(F)(F)c1nc2ccccc2n2c(-c3ccc(Cl)cc3)nnc12,?,?,5%,?,-106*
Cc1cc(C(=O)CSc2nc(N)cc(N)n2)c(C)n1C1CC1,7%,4%[46.1 µM],16%,/,-3
Cc1nc(CC(=O)NCC2Cc3cc(F)cc(-c4ccc(F)c(C)c4)c3O2)cs1 (configuration not stated),-5%,/,/,/,/
O=C(COC(=O)c1ccccn1)Nc1ccc2c(c1)OCO2,15%,/,4%,/,-35
Cc1ccc(S(=O)(=O)c2cccc(S(=O)(=O)N3CCCC3)c2)cc1S(=O)(=O)N1CCCC1,-13%,?,16µM*,?,-23
COc1ccc(C2c3[nH]c4ccccc4c3C[C@H]3C(=O)N(c4ccccc4C(=O)NCCN4CCOCC4)C(=O)N23)cc1 (some centres not stated),1%,/,-15%,/,14
COc1ccc(N(CC(=O)N2CCc3ccccc3C2)S(=O)(=O)c2ccccc2)cc1,49%,?,-15%,-25%,-3
CN(c1ccccc1)S(=O)(=O)c1cccc(C(=O)NCCc2c[nH]c3ccccc23)c1,?,/,10µM*,/,-23
COc1ccc(Cc2nnc(Nc3ccccc3OC)[nH]c2=O)cc1,2%,7%[46.1 µM],2.8µM*,3%,-24
O=c1[nH]nc(-c2n[nH]c(=O)o2)o1,-7%,1%,23%,2%,36
COC(=O)C1=C(C)NC(C)=C(C(=O)OCCN(C)Cc2ccccc2)[C@@H]1c1cccc([N+](=O)[O-])c1,/,8.2µM*,/,/,/
O=C(NCc1ccc(F)c(F)c1)c1ccc(-c2ccc(F)c(F)c2)c2ccoc12,-21%,/,/,/,-8
COc1ccc(Br)cc1/C=C/C(=O)Nc1c(C)cccc1C,-7%,?,?,-19%,11
CCC12CN3CC(C)(CN(C1)C3c1ccc(O)cc1O)C2=O (configuration not stated),-1%,1%[46.1 µM],/,-9%[46.1 µM],6
CCCc1c(Cc2cccc(F)c2)ncn1Cc1cccc(-c2ccccc2)c1,-71%,/,/,/,?
O=C1[C@H]2[C@H]3[C@H](O)[C@H](O)C/C(=N\OC[C@@H](O)COCc4ccco4)[C@H]3CC[C@H]2C(=O)N1C[C@@H]1CCCO1,/,-1%[14.2 µM],/,/,/
COc1cc(/C=N/NC(=O)CN(CCc2ccccc2)S(=O)(=O)c2ccc(NC(C)=O)cc2)cc(OC)c1OC,?,-10%,-26%,18µM*,-31
COc1ccc(-c2cc(C(F)F)n3ncc(C(=O)Nc4ccc(C(=O)N5CCOCC5)cc4)c3n2)cc1,-18%,/,-13%,/,-68*
